# In PubChem BioAssay AID1159580 (chemical genetic matrix, 2015):
# “And” between values parts separate entries of the source, which are not always exact repeats. Equal entries are not always repeated. The whole screen tested about 5,500 compounds, of which about 2,000 (36%) were called active. Another 18% or so got no clear call; they are omitted. This is one part of the list. Values without a mark were called inactive. No stated cut-off is given here; in the data, active means normalized growth mostly below about 0.91 (no sharp cut-off); inconclusive means no clear call, values can overlap the other calls; inactive means mostly above about 0.92.
# Assay: chemical genetic growth profiling, strain panel (AID 1159580);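 further: tested at 20 µM; growth read once vehicle control cultures reached saturation at 30 °C; 1 = growth at the plate median or of vehicle wells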
# Conditions: S. cerevisiae deletion strains, growth OD
smiles,measurement,setting,value
C[C@@H]1CC[C@@]2(OC1)OC1C(O)C3C4CC[C@H]5C[C@H](O[C@@H]6O[C@H](CO)[C@H](O[C@@H]7O[C@H](CO)[C@@H](O)[C@H](O[C@@H]8OC[C@@H](O)[C@H](O)[C@H]8O)[C@H]7O[C@@H]7O[C@H](CO)[C@H](O)[C@H](O[C@@H]8O[C@H](CO)[C@@H](O)[C@H](O)[C@H]8O)[C@H]7O)[C@H](O)[C@H]6O)[C@H](O)C[C@]5(C)C4CC[C@]3(C)C1[C@@H]2C (stereo partly specified),normalized growth,"locus YAL013W, strain DEP1, stronger effect = lower value",0.0526 (active)
same,normalized growth,"locus YAL021C, strain ccr4, stronger effect = lower value",0.988
same,normalized growth,"locus YAL026C, strain drs2, stronger effect = lower value",1.01
same,normalized growth,"locus YAL030W, strain snc1, stronger effect = lower value",1.02
same,normalized growth,"locus YBL061C, strain skt5, stronger effect = lower value",1.01
same,normalized growth,"locus YBR009C, strain hhf1, stronger effect = lower value",0.942
same,normalized growth,"locus YBR021W, strain FUR4, stronger effect = lower value",0.0876 (active)
same,normalized growth,"locus YBR023C, strain chs3, stronger effect = lower value",1.01
same,normalized growth,"locus YBR171W, strain sec66, stronger effect = lower value",0.986
same,normalized growth,"locus YBR229C, strain ROT2, stronger effect = lower value",0.0499 (active)
same,normalized growth,"locus YBR231C, strain swc5, stronger effect = lower value",0.99
same,normalized growth,"locus YBR279W, strain paf1, stronger effect = lower value",1.02
same,normalized growth,"locus YCL011C, strain gbp2, stronger effect = lower value",0.986
same,normalized growth,"locus YCL016C, strain dcc1, stronger effect = lower value",0.995
same,normalized growth,"locus YCL029C, strain bik1, stronger effect = lower value",0.0554 (active)
same,normalized growth,"locus YCL061C, strain MRC1, stronger effect = lower value",0.999
same,normalized growth,"locus YCL069W, strain vba3, stronger effect = lower value",1.02
same,normalized growth,"locus YCR088W, strain abp1, stronger effect = lower value",1.01
same,normalized growth,"locus YDL005C, strain med2, stronger effect = lower value",1.06
same,normalized growth,"locus YDL035C, strain GPR1, stronger effect = lower value",0.0509 (active)
same,normalized growth,"locus YDL040C, strain nat1, stronger effect = lower value",1.02
same,normalized growth,"locus YDL074C, strain BRE1, stronger effect = lower value",0.0891 (active)
same,normalized growth,"locus YDL101C, strain DUN1, stronger effect = lower value",0.0606 (active)
same,normalized growth,"locus YDL185W, strain tfp1, stronger effect = lower value",0.0577 (active)
same,normalized growth,"locus YDL192W, strain arf1, stronger effect = lower value",0.0632 (active)
same,normalized growth,"locus YDR001C, strain nth1, stronger effect = lower value",1.02
same,normalized growth,"locus YDR069C, strain doa4, stronger effect = lower value",1.03
same,normalized growth,"locus YDR101C, strain arx1, stronger effect = lower value",0.0567 (active)
same,normalized growth,"locus YDR137W, strain rgp1, stronger effect = lower value",0.509 (active)
same,normalized growth,"locus YDR150W, strain NUM1, stronger effect = lower value",0.0485 (active)
same,normalized growth,"locus YDR159W, strain sac3, stronger effect = lower value",0.84 (active)
same,normalized growth,"locus YDR162C, strain NBP2, stronger effect = lower value",0.0515 (active)
same,normalized growth,"locus YDR195W, strain ref2",0.61 (active)
same,normalized growth,"locus YDR297W, strain sur2, stronger effect = lower value",1.02
same,normalized growth,"locus YDR318W, strain mcm21, stronger effect = lower value",0.0561 (active)
same,normalized growth,"locus YDR334W, strain swr1, stronger effect = lower value",1.02
same,normalized growth,"locus YDR335W, strain msn5, stronger effect = lower value",0.907 (active)
same,normalized growth,"locus YDR388W, stronger effect = lower value",0.0552 (active)
same,normalized growth,"locus YDR392W, strain spt3, stronger effect = lower value",0.919
same,normalized growth,"locus YDR502C, strain sam2, stronger effect = lower value",0.0624 (active)
same,normalized growth,"locus YEL003W, strain gim4, stronger effect = lower value",1
same,normalized growth,"locus YEL037C, strain rad23, stronger effect = lower value",1.02
same,normalized growth,"locus YEL061C, strain CIN8 (second series), stronger effect = lower value",0.999
same,normalized growth,"locus YER015W, strain faa2, stronger effect = lower value",1.02
same,normalized growth,"locus YER016W, strain bim1, stronger effect = lower value",0.977
same,normalized growth,"locus YER110C, stronger effect = lower value",0.0702 (active)
same,normalized growth,"locus YER111C, strain swi4, stronger effect = lower value",0.642 (active)
same,normalized growth,"locus YER155C, strain BEM2 (second series), stronger effect = lower value",1.01
same,normalized growth,"locus YER155C, strain BEM2, stronger effect = lower value",0.0639 (active)
same,normalized growth,"locus YER167W, strain BCK2, stronger effect = lower value",0.0533 (active)
same,normalized growth,"locus YFR010W, strain ubp6, stronger effect = lower value",1.01
same,normalized growth,"locus YGL078C, strain dbp3, stronger effect = lower value",0.0574 (active)
same,normalized growth,"locus YGL086W, strain mad1, stronger effect = lower value",0.0591 (active)
same,normalized growth,"locus YGL167C, strain pmr1, stronger effect = lower value",0.749 (active)
same,normalized growth,"locus YGL173C, strain kem1, stronger effect = lower value",1
same,normalized growth,"locus YGL227W, strain vid30, stronger effect = lower value",1.03
same,normalized growth,"locus YGL240W, strain doc1, stronger effect = lower value",0.846 (active)
same,normalized growth,"locus YGL248W, strain PDE1, stronger effect = lower value",0.0484 (active)
same,normalized growth,"locus YGL253W, strain hxk2, stronger effect = lower value",1.02
same,normalized growth,"locus YGR078C, strain PAC10, stronger effect = lower value",0.0519 (active)
same,normalized growth,"locus YGR135W, strain pre9, stronger effect = lower value",0.0583 (active)
same,normalized growth,"locus YGR252W, strain gcn5, stronger effect = lower value",0.173 (active)
same,normalized growth,"locus YHR013C, strain ard1, stronger effect = lower value",1.03
same,normalized growth,"locus YHR027C, strain rpn1, stronger effect = lower value",1.02
same,normalized growth,"locus YHR030C, strain SLT2, stronger effect = lower value",0.0897 (active)
same,normalized growth,"locus YHR079C, strain IRE1 (second series), stronger effect = lower value",0.0526 (active)
same,normalized growth,"locus YHR079C, strain IRE1, stronger effect = lower value",0.12 (active)
same,normalized growth,"locus YHR094C, strain hxt1, stronger effect = lower value",0.0539 (active)
same,normalized growth,"locus YHR129C, strain ARP1, stronger effect = lower value",0.0547 (active)
same,normalized growth,"locus YHR142W, strain chs7, stronger effect = lower value",0.876
same,normalized growth,"locus YHR200W, strain rpn10, stronger effect = lower value",0.0577 (active)
same,normalized growth,"locus YIL066C, strain RNR3, stronger effect = lower value",0.0505 (active)
same,normalized growth,"locus YIL073C, strain SPO22, stronger effect = lower value",0.119 (active)
same,normalized growth,"locus YIL125W, strain kgd1, stronger effect = lower value",0.0532 (active)
same,normalized growth,"locus YIR030C, strain dcg1, stronger effect = lower value",0.054 (active)
same,normalized growth,"locus YJL092W, strain hpr5, stronger effect = lower value",1.01
same,normalized growth,"locus YJL095W, strain BCK1 (second series), stronger effect = lower value",1.01
same,normalized growth,"locus YJL095W, strain BCK1, stronger effect = lower value",0.059 (active) and 0.105 (active)
same,normalized growth,"locus YJL115W, strain asf1, stronger effect = lower value",1.03
same,normalized growth,"locus YJL129C, strain trk1, stronger effect = lower value",0.944
same,normalized growth,"locus YJL134W, strain LCB3, stronger effect = lower value",0.0488 (active)
same,normalized growth,"locus YJL154C, strain vps35, stronger effect = lower value",1.01
same,normalized growth,"locus YJL164C, strain tpk1, stronger effect = lower value",0.933
same,normalized growth,"locus YJL166W, strain qcr8, stronger effect = lower value",0.969
same,normalized growth,"locus YJL168C, strain set2, stronger effect = lower value",0.0534 (active)
same,normalized growth,"locus YJL187C, strain SWE1 (second series), stronger effect = lower value",0.0518 (active)
